High-throughput results deposited in PubChem BioAssay by Broad Institute.
Rows were chosen to be rich in hits. Some 2.1% of all compounds tested hit in one or more screens of this group.
NFkB binder: binders of NF-kB p50 subunit, primary screen, biochemical, small molecule microarray, anti-His fluorescence | Nuclear factor NF-kappa-B p105 subunit (Homo sapiens), P19838 | AID 624139, 2012 | anti-His fluorescence binding | calls only | actives 1.3% (n = 17,000);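 active = spot fluorescence over background significantly raised, with a chance value under 7% in all four replicate spots of the compound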;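 also: probe protein is his-tagged human p50 processed subunit at 1 µg/ml; raw spot fluorescence signals with no normalization applied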
STAT3 binder: STAT3 binders, primary screen, biochemical, small molecule microarray, single point, set 2 | Signal transducer and activator of transcription 3 (Homo sapiens), P40763 | actives 0.2% (n = 17,000) | AID 624138, 2012 | calls only | His-STAT3 binding, anti-His fluorescence;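 active = compounds whose four printed spots each show fluorescence over background unusually high for their array block, chance value under 7%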
mut p53 SMM: binders of human mutant p53, primary screen, biochemical, small molecule microarray, anti-GST fluorescence; actives 0.4% (n = 17,000); calls only; small molecule microarray binding; mutant tumor protein p53 (GST-tagged), Homo sapiens;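 active = compounds whose four printed spots each glow above background more than chance allows, each with a p-value under 7%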
c-Myc SMM: binders of human c-Myc, primary screen, biochemical, small molecule microarray, anti-His fluorescence; His-c-Myc binding; Myc proto-oncogene protein (Homo sapiens), P01106; actives 1.5% (n = 17,000); calls only; AID 624141, 2012;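 active = spot fluorescence over background with P-value below 7% in all four replicate spots, showing protein binding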;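 also: score is binary with 100 for all four spots passing and 0 otherwise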
Active calls of the source: *; i = inactive; + = active, no number.

SMILES	NFkB binder	STAT3 binder	mut p53 SMM	c-Myc SMM
C=C1CC[C@@]2(OC1)O[C@H]1CC3[C@@H]4CC=C5C[C@H](O[C@@H]6OC[C@H](O)[C@H](O)[C@H]6O[C@@H]6O[C@@H](C)[C@H](O)[C@@H](O)[C@H]6O)C[C@@H](O)[C@]5(C)C4CC[C@]3(C)[C@H]1[C@@H]2C (some centres not stated)	+	i	i	+
COc1ccc(OC)c(NC(=O)CSc2nnc(-c3ccccc3)n2C)c1	i	i	i	i
O=C(CSc1ncccc1C(=O)O)c1cccc([N+](=O)[O-])c1	i	i	i	+
Cc1cc(C)cc(N(CC(=O)O)S(C)(=O)=O)c1	i	i	i	i
COc1ccc(C(c2cn(C)c3ccccc23)c2cn(C)c3ccccc23)c(OC)c1OC	i	i	i	i
COc1cc(O)c2c(c1)C1=C[C@H](O)[C@@H](O)C[C@]1(C)OC2=O	i	i	i	i
COc1ccc(N(CC(=O)O)S(C)(=O)=O)cc1	i	i	i	i
COc1ccccc1CC(=O)Nc1cc(Cl)ccc1O	i	i	i	i
CC1OC(O[C@H]2CC[C@@]3(C)C(CC[C@]4(C)C3CC=C3C5CC(C)(C)CC[C@]5(C(=O)OC5OC(CO)C(OC6OC(CO)C(O)C(O)C6O)C(O)C5O)CC[C@]34C)C2(C)C)C(O)C(O)C1OC1OCC(O)(COC2OCC(O)C(OC3OCC(OC4OCC(O)(CO)C4O)C(O)C3O)C2O)C1O (some centres not stated)	i	i	i	i
NCCCN(Cc1ccco1)C1CCCC1	i	i	i	+
COc1ccc(S(=O)(=O)N(C)CC(=O)O)cc1	i	i	i	+
Cc1cc(C)c(NC(=O)CSc2nncc3ccccc23)c([N+](=O)[O-])c1	i	i	i	i
O=C(Nc1ccccc1)N[C@@H](Cc1ccccc1)Cn1cc(CN2C(=O)COC[C@H]2c2ccccc2)nn1	i	i	i	i
O=C(O)CCC(=O)Nc1ccc(Br)c2cccnc12	i	i	i	+
COC(=O)C(CC#Cc1ccc2c(c1)[C@]1(C(=O)N2)[C@H](C(=O)N2CCN(c3ncccn3)CC2)[C@H]2C(=O)O[C@H](c3ccccc3)[C@H](c3ccccc3)N2[C@@H]1c1ccc(OCCO)cc1)C(=O)OC	+	i	i	i
Cc1ccc(OCC(=O)Nc2ccc3oc(-c4ccccc4C)nc3c2)cc1C	i	i	i	i
C[C@@H]1O[C@@H](O[C@@H]2[C@@H](O)[C@H](O[C@@H]3[C@@H](O)[C@H](C)O[C@@H](O[C@H]4[C@H](O[C@H]5CC[C@@]6(C)C(CC[C@]7(C)C6CC=C6[C@@H]8CC(C)(C)CC[C@]8(C(=O)O)CC[C@]67C)[C@]5(C)CO)OC[C@H](O)[C@@H]4O)[C@@H]3O)O[C@H](CO)[C@H]2O[C@@H]2O[C@H](CO)[C@@H](O[C@@H]3OC[C@@H](O)[C@H](O)[C@H]3O)[C@H](O)[C@H]2O)[C@H](O)[C@H](O)[C@H]1O (some centres not stated)	+	i	i	i
C=CCNC(=O)[C@@H]1[C@H]2C(=O)O[C@H](c3ccccc3)[C@H](c3ccccc3)N2[C@H](c2ccccc2OCCO)[C@@]12C(=O)Nc1ccc(C#Cc3ccc(OC)cc3)cc12	+	i	i	i
COc1ccccc1CN1CCN(Cc2cccnc2)CC1	i	i	i	+
COc1cc(-c2nc3ccccc3s2)cc(Br)c1OCC(=O)O	i	i	i	+
Cc1nc(-c2ccccc2)sc1C(=O)C1C(=O)C(=O)N(CCN(C)C)C1c1ccccc1 (configuration not stated)	i	i	i	i
C=C(C)C(O)C(O)c1c(OC)ccc2ccc(=O)oc12 (configuration not stated)	i	i	i	i
COc1cc(-c2c(C)cc(O)cc2O[C@@H]2O[C@H](CO)[C@@H](O)[C@H](O)[C@H]2O)oc(=O)c1	i	i	i	i
Cc1noc(C)c1S(=O)(=O)N(C)C[C@H]1OCCCC[C@H](C)Oc2ccc(N(C)C)cc2C(=O)N([C@@H](C)CO)C[C@@H]1C	i	i	+	i
CC1(C)CC[C@@]2(C(=O)O[C@@H]3O[C@H](CO)[C@@H](O)[C@H](O)[C@H]3O)C(C1)C1=CCC3[C@@]4(C)CC[C@@H](O[C@@H]5O[C@H](C(=O)O)[C@@H](O[C@@H]6OC[C@@H](O)[C@H](O)[C@H]6O)[C@H](O)[C@H]5O)C(C)(C)C4CC[C@@]3(C)[C@]1(C)C[C@H]2O (some centres not stated)	i	i	i	i
SMILES	NFkB binder	STAT3 binder	mut p53 SMM	c-Myc SMM
C[C@H](CO)N1C[C@H](C)[C@H](CN(C)C(=O)C2CCCCC2)OCCCC[C@H](C)Oc2ccc(NC(=O)Nc3ccccc3)cc2C1=O	i	i	i	+
CC(C)NC(=O)N(C)C[C@@H]1OCCCC[C@H](C)Oc2ccc(NC(=O)Nc3ccc(C(F)(F)F)cc3)cc2C(=O)N([C@@H](C)CO)C[C@@H]1C	+	i	i	+
Cc1ccc(C(=O)Nc2ccccc2C(=O)N2CCCC2)cc1S(=O)(=O)N1CCOCC1	i	i	i	i
Cc1ccc(OCC(=O)Oc2cccc(NC3=NS(=O)(=O)c4ccccc43)c2)cc1	i	i	i	i
CC1(C)CC(=O)C2=C(C1)N(Cc1ccco1)C(=O)C2(NC(=O)c1ccco1)C(F)(F)F (configuration not stated)	i	i	i	i
COc1ccc(CCNC(=S)Nc2ccncc2)cc1OC	i	i	i	i
CNC[C@@H]1Oc2ccc(NS(=O)(=O)c3cn(C)cn3)cc2CC(=O)N([C@H](C)CO)C[C@@H]1C	+	i	i	i
Cc1c(CO)c2ccccc2n1Cc1ccccc1C#N	i	i	i	i
CN(C)CCCNc1oc(-c2ccccc2F)nc1C#N	i	i	i	+
C[C@H](CO)N1C[C@H](C)[C@H](CN(C)S(=O)(=O)c2ccccc2)Oc2ncc(C#Cc3ccc(C(F)(F)F)cc3)cc2C1=O	i	i	i	+
Cn1c(SCC(=O)Nc2cccc(F)c2)nnc1-c1ccc(Cl)cc1	i	i	i	i
Cc1ccc(S(=O)(=O)Nc2ccccc2CNc2cnc3ccccc3c2)cc1	i	i	i	i
CC1(C)O[C@H]2CC(=O)OC[C@@]23[C@H]1CC(=O)[C@@]1(C)C2=CC(=O)O[C@@H](c4ccoc4)[C@]2(C)CC[C@@H]13	+	i	i	+
CC(=O)O[C@H]1[C@H](Oc2cc(O)cc(O)c2C(=O)c2cccc(O)c2)O[C@H](CO)[C@@H](OC(=O)c2ccccc2)[C@@H]1O	i	i	i	i
O=C(CSc1nc(O)cc(=O)n1-c1ccccc1)N1CCc2ccccc21	i	i	+	i
CCCCn1c2ccccc2c2nnc(SCCN3CCOCC3)nc21	i	i	+	i
